Only some compounds are listed: those with a hit (about 10% of all), similar ones and a draw of the others.
BAZ2B inh = qHTS Assay for Inhibitors of BAZ2B; Bromodomain adjacent to zinc finger domain protein 2B (Homo sapiens), Q9UIF8; AlphaScreen BAZ2B-H3K14Ac peptide displacement; Potency, µM (top dose mostly 114 µM), hits mostly inhibitors; 4.4% of 360,000 active; AID 504333, 2011; also: nearly all actives have a fitted effect of over 60% in size
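Multi-concentration screen (max 110 uM) measuring displacement of acetylated histone H3 peptide from BAZ2B by AlphaScreen, using 50 nM protein, 50 nM peptide and 10 ug/mL streptavidin donor plus Ni-chelate acceptor beads.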
CtBP-E1A blk = qHTS Assay for Inhibitors of the CtBP/E1A Interaction. activity change, % (no concentration beside the values). AID 651724, 2012. AlphaScreen GST-E1A/His-CtBP binding, 1536-well; active compounds read low. 0.49% of 340,000 active. CtBP / adenovirus E1A interaction (AlphaScreen); in the data active = activity change below about -65%; inconclusive = mostly about -30% to -63%
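Homogeneous bead-based format: GST-tagged E1A captured on glutathione donor beads, His-tagged CtBP on nickel acceptor beads; compounds precede bead addition by 2 h at 37 °C.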
Six1-Eya2 blk = qHTS Assay for Inhibitors of the Six1/Eya2 Interaction. AlphaScreen GST-Six1/His-Eya2 binding, biochemical; active compounds read low. activity change, % (concentration not given with the values). 0.56% of 360,000 active; in the data active = activity change below about -65%; inconclusive = mostly about -30% to -63%
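Compounds are tested against tagged Six1 and Eya2 proteins bridged by glutathione donor and nickel acceptor beads; after a one-hour incubation at 37 °C without light, AlphaScreen emission is recorded.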
JMJD2A Tudor = qHTS Assay for Inhibitors of JMJD2A-Tudor Domain; Potency, µM (titrated, usually from 114 µM), most hits filed as inhibitors; 4.4% of 390,000 active; AlphaScreen JMJD2A-Tudor / H3K4me3 peptide binding; AID 504339, 2011; Lysine-specific demethylase 4A (Homo sapiens), O75164; also: nearly all actives have a fitted effect of over 50% in size
HP1b binding inh = HTS for Inhibitors of HP1-beta Chromodomain Interactions with Methylated Histone Tails. AlphaScreen HP1-beta / biotin-H3K9me3 peptide binding. Potency, µM (highest dose often 114 µM), usual class: inhibitors. 0.56% of 390,000 active. AID 540317, 2011; also: nearly all actives have a fitted effect of over 70% in size
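AlphaScreen: HP1-beta (50 nM) preformed 30 min with biotin-H3(1-18)K9me3 peptide (50 nM) in PBS pH 7.4, 0.01% Tween-20. Compound added for 30 min at RT, then streptavidin donor/nickel chelate acceptor beads (10 ug/mL) for 30 min.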
G9a block = qHTS Assay for Inhibitors of Histone Lysine Methyltransferase G9a; G9a H3K9 monomethylation, AlphaScreen, 2 h; Potency, µM (titrated, usually from 102 µM), hits mostly inhibitors; 8.8% of 350,000 active; also: nearly all actives have a fitted effect of over 75% in size
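G9a (20 nM) was preincubated 15 min with compound, then reacted 2 h at room temperature with 500 nM biotin-H3K9 peptide and 20 µM SAM. Monomethyl-H3K9 detected by AlphaScreen using anti-H3K9me1 antibody.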
A number is an active result; [ ] = remark or other dose. Unless noted, calls follow the shape of the dose curve; as a rule, active = well fitted inhibition curve with a large enough effect; inconclusive = small, poorly fitted or top-dose-only effect; inactive = no such curve, though single readings can be large or run the other way.

How did O=C(CN1CCCCC1)Nc1ccc(NC(=O)c2ccccc2Cl)cc1Cl do in these assays?
BAZ2B inh: inactive; CtBP-E1A blk: inactive; Six1-Eya2 blk: inactive; JMJD2A Tudor: inactive; HP1b binding inh: inactive; G9a block: 10µM

How did CCOc1ccc(CNC(=O)c2ccc(NC(=O)N3CCCCc4ccccc43)cc2)cc1OC do in these assays?
BAZ2B inh: inactive; JMJD2A Tudor: inactive; HP1b binding inh: inactive; G9a block: inactive

Results for C(=N\Nc1nc2ccccc2s1)/c1cccs1 ?
BAZ2B inh: inconclusive; CtBP-E1A blk: inactive; Six1-Eya2 blk: inactive; JMJD2A Tudor: inactive; HP1b binding inh: inactive; G9a block: inactive

Results for Cc1ccc(S(=O)(=O)N2CCC(=O)N(CCO)CC2)cc1 ?
BAZ2B inh: inactive; CtBP-E1A blk: inactive; Six1-Eya2 blk: inactive; JMJD2A Tudor: inactive; HP1b binding inh: inactive; G9a block: inactive

What do the screens show for `O=C1NN=C2CCCCCCC12` (stereo unspecified)?
CtBP-E1A blk: inactive; Six1-Eya2 blk: inactive

Results for O=C(O)c1cccc(S(=O)(=O)NNc2ccccc2C(F)(F)F)c1 ?
BAZ2B inh: 50µM; CtBP-E1A blk: inactive; Six1-Eya2 blk: inactive; JMJD2A Tudor: 7.9µM; HP1b binding inh: inactive; G9a block: 1.4µM

Results for COc1ccc(-c2cc(C3CCN(Cc4cccc(C(F)(F)F)c4)CC3)[nH]n2)cc1 ?
BAZ2B inh: inconclusive; CtBP-E1A blk: inactive; Six1-Eya2 blk: inactive; JMJD2A Tudor: inconclusive; HP1b binding inh: inactive; G9a block: inconclusive

Results for Cc1cc(C(=O)Nc2sc(C)c(C)c2C#N)no1 ?
BAZ2B inh: inactive; CtBP-E1A blk: inactive; Six1-Eya2 blk: inactive; JMJD2A Tudor: inactive; HP1b binding inh: inactive; G9a block: inconclusive

What do the screens show for `CC1(C)C2CCC(C2)C1(C)NC(=O)CNC1CCCCC1` (stereo unspecified)?
BAZ2B inh: 50µM; CtBP-E1A blk: inactive; Six1-Eya2 blk: inactive; JMJD2A Tudor: inactive[11.4 µM]; HP1b binding inh: inactive; G9a block: 13µM

What do the screens show for `CCc1cc2c(=O)n3c(nc2s1)-c1[nH]c2ccc(OC)cc2c1CC3`?
BAZ2B inh: inactive; CtBP-E1A blk: inactive; Six1-Eya2 blk: inactive; JMJD2A Tudor: 22µM; HP1b binding inh: inactive; G9a block: inconclusive

How did Cn1cccc1Cc1nnc(SCC(=O)Nc2ccc(F)cc2F)n1-c1ccc(F)cc1 do in these assays?
BAZ2B inh: inconclusive; CtBP-E1A blk: inactive; Six1-Eya2 blk: inactive; JMJD2A Tudor: inactive; HP1b binding inh: inactive; G9a block: inactive

How did CCOC(=O)C1=C(C)N=C2SCCC(=O)N2C1c1ccc(OCc2ccccc2)c(OC)c1 (stereo unspecified) do in these assays?
BAZ2B inh: inactive; JMJD2A Tudor: inactive; HP1b binding inh: inactive; G9a block: inactive

Results for O=C(N/N=C/c1cc([N+](=O)[O-])ccc1O)c1cccc(N2CCCC2=O)c1 ?
BAZ2B inh: 20µM; CtBP-E1A blk: -93; Six1-Eya2 blk: -91; JMJD2A Tudor: 32µM; HP1b binding inh: inactive; G9a block: inactive

What do the screens show for `COc1cc2c(cc1NC(=O)COc1ccc(Br)cc1C)oc1ccccc12`?
BAZ2B inh: inactive; JMJD2A Tudor: inactive; HP1b binding inh: inactive; G9a block: inactive

Results for COc1cccc(C(=O)Nc2ccc(Cl)c(-c3nc4ccccc4[nH]3)c2)c1 ?
BAZ2B inh: inactive; JMJD2A Tudor: inactive; HP1b binding inh: inactive; G9a block: inactive

What do the screens show for `O=S1(=O)N=C(N/N=C/c2ccc(Br)o2)c2ccccc21`?
BAZ2B inh: inactive; CtBP-E1A blk: inactive; Six1-Eya2 blk: inactive; JMJD2A Tudor: inconclusive; HP1b binding inh: inactive; G9a block: 40µM

How did CCN(c1ccccc1)S(=O)(=O)c1ccc(F)c(C(=O)Nc2ccc(C)cc2)c1 do in these assays?
BAZ2B inh: inactive; JMJD2A Tudor: inactive; HP1b binding inh: inactive; G9a block: inactive

Results for COCCNc1oc(/C=C/c2ccc(F)cc2)nc1C#N ?
BAZ2B inh: inactive; JMJD2A Tudor: inactive; HP1b binding inh: inactive; G9a block: inactive

How did CC(C)c1ccc2occ(CC(=O)N(Cc3ccc(F)cc3)C3CCS(=O)(=O)C3)c2c1 (stereo unspecified) do in these assays?
BAZ2B inh: inactive; JMJD2A Tudor: inactive; HP1b binding inh: inactive; G9a block: inactive

Results for Oc1ccccc1C=NN1CCCCCC1 ?
CtBP-E1A blk: inactive; Six1-Eya2 blk: inconclusive; JMJD2A Tudor: 44.7µM; HP1b binding inh: inconclusive

Results for CCCCN(CC)CCCNC(=O)c1cc2cc3ccc(C)cc3nc2o1 ?
BAZ2B inh: inactive; CtBP-E1A blk: inactive; Six1-Eya2 blk: inactive; JMJD2A Tudor: inactive; HP1b binding inh: inactive; G9a block: inactive

Results for Cc1ccc(Cc2c(C)c(C#N)c3[nH]c4ccccc4n3c2=O)cc1 ?
BAZ2B inh: inactive; CtBP-E1A blk: inactive; Six1-Eya2 blk: inactive; JMJD2A Tudor: inactive; HP1b binding inh: inactive

What do the screens show for `C/C(=N\Nc1nncc2ccccc12)c1ccc(OCC(=O)N(C)C)cc1`?
BAZ2B inh: inconclusive; CtBP-E1A blk: inactive; Six1-Eya2 blk: inactive; JMJD2A Tudor: inactive; HP1b binding inh: inactive; G9a block: 45µM

Results for NS(=O)(=O)c1ccc(NC(=S)N2CCN(c3cccc(Cl)c3)CC2)cc1 ?
BAZ2B inh: inactive; CtBP-E1A blk: inactive; Six1-Eya2 blk: inactive; JMJD2A Tudor: inactive; HP1b binding inh: inactive; G9a block: 8.91µM

Results for COc1cccc(-c2csc(N3CCN(C(=O)C4CCCCC4)CC3)n2)c1 ?
BAZ2B inh: inconclusive; CtBP-E1A blk: inactive; Six1-Eya2 blk: inactive; JMJD2A Tudor: inconclusive; HP1b binding inh: inactive; G9a block: 14.1µM

What do the screens show for `Cc1cc([N+](=O)[O-])cc(/C=N\NC(=O)C2COc3ccccc3O2)c1O` (stereo unspecified)?
BAZ2B inh: 28.2µM; CtBP-E1A blk: -71.8; Six1-Eya2 blk: -86.9; JMJD2A Tudor: 50.1µM; HP1b binding inh: inactive; G9a block: inactive

Results for NC(=O)c1ccc[n+](CC(=O)NCc2ccc(Cl)cc2)c1 ?
BAZ2B inh: inactive; CtBP-E1A blk: inactive; Six1-Eya2 blk: inactive; JMJD2A Tudor: inactive; HP1b binding inh: inactive; G9a block: inactive

How did CN(CCc1ccccn1)C(=O)CCC1CCCN(C(=O)CCOc2ccccc2)C1 (stereo unspecified) do in these assays?
BAZ2B inh: inactive; Six1-Eya2 blk: inactive; JMJD2A Tudor: inactive; HP1b binding inh: inactive; G9a block: inactive
